Pf growth 96h – P. falciparum growth inhibition at 96 hour, primary screen for plastid delayed-death inhibitors; AID 504834; P. falciparum luciferase reporter growth, 96 h; Potency, µM (top dose mostly 28.7 µM), for the others: at the highest dose activity change, negative = inhibition, hits mostly inhibitors; actives 6.9% (n = 320,000); note: potency is the fitted concentration of half-maximal effect; % is set by controls: 0 for no effect and ±100 for the full control effect
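Two-generation exposure (96 h) targets delayed-death phenotype. Reporter parasites carrying integrated firefly luciferase, in red cells at 2% hematocrit and 0.05% parasitemia final, kept at 37 C, 5% CO2; luminescence loss indicates inhibition.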
Cycloheximide cs – counter-screen hit for Shiga toxin inhibitors, cycloheximide; actives 12% (n = 300,000); max response, %; AID 2314; cell reporter, cycloheximide protein synthesis inhibition counterscreen; in the data active = max response mostly above about 13%, no sharp cut-off; inactive = mostly below about 14%; note: read at 38.3 µM for the half of the compounds with a filed dose; 0% is about no effect
HCV inhibitor – HCV inhibition; Huh7.5.1 HCVcc-Cre infection, luciferase reporter, 44 h; Potency, µM (top dose mostly 41.8 µM), inactives show top-dose activity change, negative = inhibition, hits mostly inhibitors; actives 3.4% (n = 340,000); AID 651820; note: potency is the fitted concentration of half-maximal effect; % is set by controls: 0 for no effect and ±100 for the full control effect
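After 44 h co-culture of compound, cells and HCVcc-Cre (~0.5 moi), substrate is added for 15 min at room temperature and luciferase measured over 15 sec. Cells were seeded at 1,000/well and pre-cultured 4 h.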
Shiga inhibitor – Shiga toxin inhibition. actives 9.2% (n = 290,000). Vero cells, Shiga toxin protein synthesis inhibition reporter. inhibition, % at 38.7 µM; in the data active = inhibition mostly above about 28%, no sharp cut-off; inactive = mostly below about 43%; note: 0% is about no effect
Pf growth 48h – P. falciparum growth inhibition at 48 hours (one generation); P. falciparum luciferase growth in erythrocytes, 48 h; Potency, µM (titrated, usually from 28.7 µM), without a hit: at the top dose activity change, negative = inhibition, hits mostly inhibitors; actives 5.9% (n = 310,000); AID 504832; note: potency is the fitted concentration of half-maximal effect; % is set by controls: 0 for no effect and ±100 for the full control effect
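In quantitative HTS format, infected erythrocytes bearing luciferase-reporter parasites were treated for a single generation at 37 C. Luminescence after adding detection reagent served as the growth measure.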
AMA1 RON2 block – AMA1-RON2 (P. falciparum) interaction inhibition; AlphaScreen AMA1-biotinylated RON2 peptide binding; Potency, µM (doses to about 58.2 µM), without a hit: top-dose activity change, negative = inhibition, actives largely listed as inhibitors; actives 0.2% (n = 360,000);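 note: potency is the fitted concentration of half-maximal effect; 0% = vehicle wells and -100% = peptide control; nearly all actives have a fitted effect of over 45% in size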
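AMA1 (3D7) with his tag at 25 nM final met compounds first, then biotinylated RON2 peptide at 25 nM; detection used donor plus acceptor beads, 10 µg/mL apiece, read by AlphaScreen after 30 min at room temperature.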
* = called active by the depositor; ? = inconclusive; . = no result given; [ ] = remark or other dose. Compounds with a hit are over-represented: about 21% of the library has one in this group of screens. Unless noted, calls come from the whole dose curve; as a rule, active = well fitted curve in the direction sought with a large enough effect; inconclusive = small, poorly fitted or top-dose-only effect, or another doubt; inactive = no such curve, though single readings can be large; an effect the other way counts as inactive or inconclusive.

SMILES	Pf growth 96h	Cycloheximide cs	HCV inhibitor	Shiga inhibitor	Pf growth 48h	AMA1 RON2 block
CCOc1ccc(C(=O)NC(=S)Nc2cccc(S(=O)(=O)NC3=NCCC3)c2)cc1	95%	-1	14µM*	-5	49%	65%
CC1=C([N+](=O)[O-])C(c2cccc(Br)c2)C2=C(N1)c1ccccc1C2=O (configuration not stated)	.	-2	?	28	4.7µM*	-5%
CCOC(=O)CCc1c(C)nc2cc(-c3ccc(Cl)cc3)[nH]n2c1=O	.	7	0%	-5	?	6%
COc1ccc(C2c3[nH]c4ccccc4c3CCN2C(=O)c2cc3ncccn3n2)c(F)c1 (configuration not stated)	48%	10	?	28	13µM*	?
CCOC(=O)Cn1ncc(-c2ccccc2)c1N	?	29*	29%	68*	83%	45%
COc1ccc(N(CC(=O)NCc2ccc(Cl)cc2)S(=O)(=O)c2c(C)noc2C)cc1	8.3µM*	-4	-25%	-2	?	1%
COc1ccccc1-c1oc2ccccc2c1-c1ccc2c(c1)OCO2	?	.	?	.	?	8%
O=[N+]([O-])c1ccc(/C=N/NS(=O)(=O)c2ccc(Cl)cc2)o1	0%	6	7%	6	17%	-2%
Cc1ccc(N=c2c([N+](=O)[O-])nn(-c3ccc4c(c3)OCCO4)n2O)c(Cl)c1	-9%	35*	.	89*	163%	.
CCOC(=O)c1ccc(NC(=O)c2cc3ccccc3o2)cc1	?	32*	-22%	41*	?	3%
CN(C)c1ccc(/C=C/c2nc3ccccc3c(=O)n2CCO)cc1	?	10	?	17	?	2%
CC1=C(C(=O)N2CCCCCC2)CC(CC(=O)NC2CCCC2)C(=O)N1CCC1=CCCCC1 (configuration not stated)	.	.	.	.	.	-3%
COc1ccc(Cl)cc1C(=O)Nn1cnc2ccccc2c1=O	-17%	-2	-1%	-6	43%	-3%
N#Cc1ncc(-c2ccc3c(c2)OCCOCCOCCOCCOCCO3)nc1C#N	12µM*	-3	?	-8	?	-10%
Cc1cccc(C(=O)Oc2ccc(/C=N/NC(=O)c3cc(O)cc(O)c3)cc2)c1	38%	12	21%	1	?	?
COc1ccc(S(=O)(=O)Nc2cccnc2)cc1	33%	6	9%	1	?	-2%
CC(C(=O)NC1CCCC1)n1c(C2CC2)nc2ccccc21 (configuration not stated)	.	.	.	.	.	-7%
CN(C)c1ccc(C(CNC(=O)c2ccco2)N2CCCC2)cc1 (configuration not stated)	14%	26	17%	48*	31%	-9%
Cc1cc(N(C)Cc2ccccc2)nc(-c2ccccc2)n1	9%	15	10µM*	50	0%	8%
CCc1ccc(CCC(=O)Nc2sc(C)c(C)c2C(=O)OC)o1	.	1	-14%	-15	5%	27µM*
CCCN1C[C@@H](C)[C@@H](OC)CN(C)C(=O)c2ccc(NC(=O)c3cccc(F)c3)cc2OC[C@H]1C	.	.	.	.	.	-2%
CCCCOC(=O)Cn1c(=O)c2c(nc3n2CCCCN3c2ccc(C)cc2)n(C)c1=O	-2%	-3	?	-21	7.4µM*	-5%
COc1ccc(C(=O)n2nc(C)cc2Nc2ccccc2)cc1	.	43*	?	72	70%	-2%
CN(c1ccc(OCC(=O)N2CCOCC2)cc1)S(=O)(=O)c1ccc(Cl)cc1	?	6	6%	11	26%	7%
COc1ccccc1CNC(=O)c1n[nH]c2ccccc12	52%	29*	-13%	46*	-3%	12%
SMILES	Pf growth 96h	Cycloheximide cs	HCV inhibitor	Shiga inhibitor	Pf growth 48h	AMA1 RON2 block
S=C(NC1CC1)NC1CCCc2ccccc21 (configuration not stated)	?	1	3%	-11	-19%	-21%
c1ccc2cc(C3CCCCC3)ncc2c1	.	.	4%	.	.	-1%
CCCn1nnc(NC(=O)c2ccc([N+](=O)[O-])cc2Cl)n1	-17%	24*	11%	62*	91%	9%
Clc1ccc(OCCOCCNCc2ccccc2)cc1Cl	13µM*	-3	4%	.	52%	-3%
Cc1ccc(NC(=O)CCC(=O)NNC(=O)Nc2cccc(Cl)c2)c(C)c1	-82%	1	15%	-7	?	106%
Fc1ccccc1Nc1n[nH]c(=S)s1	100%	26*	-1%	69*	50%	67%
CN1CCc2c(sc(/N=C/c3cc(Cl)ccc3O)c2C#N)C1	-12%	52*	2%	101*	-11%	7%
COc1cccc(CN2CCSCC2)c1	6%	-8	15%	-7	.	-11%
CCC(=O)c1ccc(N2CCN(C(=O)c3cc([N+](=O)[O-])ccc3N3CCN(C)CC3)CC2)c(F)c1	9.3µM*	0	?	29	?	10%
N#CCC(=O)N/N=C/c1ccc(Cl)cc1	173%	-2	15%	-3	141%	38%
CCC(C(=O)NCCc1ccccc1OC)n1nc(C)c2c(C)n(-c3ccccc3)nc2c1=O (configuration not stated)	12µM*	-2	?	2	-17%	-3%
COCCCNCCOc1ccc(C(C)(C)c2ccccc2)cc1	?	-8	10µM*	-11	-25%	-14%
Nc1ccccc1N=Cc1c(O)n(CCC2=CCCCC2)c(=O)[nH]c1=O	?	62*	18%	180*	238%	28%
CCN(CC)C(=O)c1csc(Nc2ccc(C)cc2)n1	4%	20*	-12%	49*	?	-7%
COC1CCCN(C(=O)c2ccc3oc(Cc4ccc(Cl)cc4)nc3c2)C1 (configuration not stated)	?	0	-1%	25	8%	-1%
COc1c([N+](=O)[O-])cc(C(=O)NNC(=O)c2ccc(C)cc2)cc1[N+](=O)[O-]	?	1	-6%	-3	-13%	23%
N#C/C(=C/c1ccc(O)c(O)c1)C(=O)NCc1ccc(Cl)cc1	-4%	5	-10%	-8	-29%	-3%
CC(C)(C)C(=O)N1CCc2cc(-c3csc(N)n3)ccc21	-5%	6	3%	27	103%	0%
COC(=O)NCC12CC3CC(C1)CC(CNC(=O)OC)(C3)C2	?	-6	12%	16	?	-11%
Cc1noc(C)c1NC(=O)N(C)C[C@H]1OCc2cnnn2CCCC(=O)N([C@H](C)CO)C[C@H]1C	.	.	.	.	.	-2%
Cc1cccc(C(=O)NCC(=O)OCC(=O)N2CCc3ccccc32)c1	20%	11	25%	0	0%	2%

Screens (PubChem BioAssay)
